The full data set covers some 7,900 targets. This sample favours those with a hit. About 0.6% of all pairs of compound and target were hits.

Chain of UniProt Q9Y5L4 (Q9Y5L4 whole entry, looked up): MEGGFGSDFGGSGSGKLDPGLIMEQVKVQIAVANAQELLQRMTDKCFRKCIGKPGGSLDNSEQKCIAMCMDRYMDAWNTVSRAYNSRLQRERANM
Chain of UniProt Q6P1M0 (Q6P1M0 whole entry, looked up): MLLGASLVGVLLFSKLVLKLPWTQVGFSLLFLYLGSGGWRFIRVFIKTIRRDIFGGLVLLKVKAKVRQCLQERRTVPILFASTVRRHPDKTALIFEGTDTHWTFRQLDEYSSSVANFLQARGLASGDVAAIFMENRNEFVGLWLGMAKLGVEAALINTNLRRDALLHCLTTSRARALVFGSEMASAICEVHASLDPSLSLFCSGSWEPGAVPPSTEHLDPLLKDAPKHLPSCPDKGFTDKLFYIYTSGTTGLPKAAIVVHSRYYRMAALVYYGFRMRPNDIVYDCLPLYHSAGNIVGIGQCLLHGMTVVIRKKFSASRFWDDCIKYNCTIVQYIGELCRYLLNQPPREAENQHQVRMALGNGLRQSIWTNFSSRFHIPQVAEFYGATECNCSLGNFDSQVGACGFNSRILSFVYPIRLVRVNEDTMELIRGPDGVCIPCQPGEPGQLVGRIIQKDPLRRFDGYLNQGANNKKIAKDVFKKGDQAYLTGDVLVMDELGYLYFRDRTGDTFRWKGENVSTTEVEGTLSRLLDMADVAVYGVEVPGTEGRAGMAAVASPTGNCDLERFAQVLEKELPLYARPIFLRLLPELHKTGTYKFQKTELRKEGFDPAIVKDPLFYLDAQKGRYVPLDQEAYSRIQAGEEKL
Chain of UniProt O60264 (O60264 whole entry, looked up): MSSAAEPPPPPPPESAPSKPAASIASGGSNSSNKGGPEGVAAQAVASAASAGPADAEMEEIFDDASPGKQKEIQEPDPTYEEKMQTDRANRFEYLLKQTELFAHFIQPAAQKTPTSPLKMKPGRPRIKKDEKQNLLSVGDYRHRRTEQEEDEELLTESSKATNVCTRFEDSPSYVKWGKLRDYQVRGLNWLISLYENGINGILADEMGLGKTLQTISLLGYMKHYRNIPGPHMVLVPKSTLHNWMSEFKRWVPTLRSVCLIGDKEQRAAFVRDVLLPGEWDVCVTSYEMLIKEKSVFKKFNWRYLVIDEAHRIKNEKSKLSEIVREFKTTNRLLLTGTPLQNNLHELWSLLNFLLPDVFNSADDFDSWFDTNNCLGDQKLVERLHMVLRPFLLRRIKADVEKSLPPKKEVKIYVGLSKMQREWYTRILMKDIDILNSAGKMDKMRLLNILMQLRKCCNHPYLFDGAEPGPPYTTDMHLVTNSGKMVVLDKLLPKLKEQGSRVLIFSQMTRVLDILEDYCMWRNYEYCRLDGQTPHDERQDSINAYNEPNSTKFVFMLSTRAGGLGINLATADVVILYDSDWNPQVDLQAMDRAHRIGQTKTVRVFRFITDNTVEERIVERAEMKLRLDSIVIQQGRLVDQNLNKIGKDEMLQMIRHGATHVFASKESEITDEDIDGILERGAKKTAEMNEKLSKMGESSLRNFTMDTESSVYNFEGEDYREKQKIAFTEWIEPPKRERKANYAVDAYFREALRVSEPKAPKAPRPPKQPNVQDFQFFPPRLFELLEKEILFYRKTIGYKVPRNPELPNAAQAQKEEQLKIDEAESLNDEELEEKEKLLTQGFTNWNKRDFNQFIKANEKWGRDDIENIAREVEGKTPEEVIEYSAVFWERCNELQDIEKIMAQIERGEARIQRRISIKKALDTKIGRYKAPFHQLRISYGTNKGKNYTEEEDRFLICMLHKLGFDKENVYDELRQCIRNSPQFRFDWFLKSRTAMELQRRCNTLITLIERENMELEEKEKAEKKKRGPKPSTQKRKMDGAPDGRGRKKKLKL
Chain of UniProt P27105 (P27105 whole entry, looked up): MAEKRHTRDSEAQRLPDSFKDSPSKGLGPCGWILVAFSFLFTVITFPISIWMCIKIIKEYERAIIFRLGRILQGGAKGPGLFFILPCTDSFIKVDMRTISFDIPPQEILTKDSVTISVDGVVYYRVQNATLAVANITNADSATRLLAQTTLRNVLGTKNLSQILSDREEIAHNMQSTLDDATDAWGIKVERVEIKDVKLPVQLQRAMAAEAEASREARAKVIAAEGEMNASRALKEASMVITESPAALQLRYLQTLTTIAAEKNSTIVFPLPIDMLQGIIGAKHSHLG
Chain of UniProt Q96DW6 (Q96DW6 whole entry, looked up): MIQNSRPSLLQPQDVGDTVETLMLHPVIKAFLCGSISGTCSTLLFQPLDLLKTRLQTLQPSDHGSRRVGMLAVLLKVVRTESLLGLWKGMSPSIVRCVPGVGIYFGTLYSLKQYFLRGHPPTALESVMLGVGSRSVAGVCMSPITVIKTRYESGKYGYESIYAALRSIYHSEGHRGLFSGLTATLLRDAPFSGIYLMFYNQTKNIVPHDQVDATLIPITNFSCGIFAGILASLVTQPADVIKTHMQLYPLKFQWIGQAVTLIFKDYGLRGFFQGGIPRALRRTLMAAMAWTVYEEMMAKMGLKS
Chain of UniProt Q15005 (Q15005 whole entry, looked up): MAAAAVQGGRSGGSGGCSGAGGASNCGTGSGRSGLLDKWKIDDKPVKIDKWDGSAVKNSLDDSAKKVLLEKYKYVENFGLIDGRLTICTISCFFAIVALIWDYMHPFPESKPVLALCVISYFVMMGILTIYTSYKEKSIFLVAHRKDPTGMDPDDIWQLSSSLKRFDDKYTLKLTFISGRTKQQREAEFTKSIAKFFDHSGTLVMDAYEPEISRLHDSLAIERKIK
Chain of UniProt O00506 (O00506 whole entry, looked up): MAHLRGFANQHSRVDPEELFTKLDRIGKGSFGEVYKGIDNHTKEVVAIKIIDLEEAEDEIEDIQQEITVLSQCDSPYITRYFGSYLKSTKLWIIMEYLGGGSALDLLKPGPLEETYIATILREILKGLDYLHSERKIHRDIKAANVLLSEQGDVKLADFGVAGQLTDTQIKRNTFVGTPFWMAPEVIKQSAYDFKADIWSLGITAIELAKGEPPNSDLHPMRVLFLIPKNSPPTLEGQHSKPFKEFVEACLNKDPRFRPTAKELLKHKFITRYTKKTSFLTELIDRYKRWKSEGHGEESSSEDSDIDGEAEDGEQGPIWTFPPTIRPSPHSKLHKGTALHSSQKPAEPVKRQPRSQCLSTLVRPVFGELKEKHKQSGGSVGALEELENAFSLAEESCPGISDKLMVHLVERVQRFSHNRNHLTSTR
Chain of UniProt Q9UMY4 (Q9UMY4 whole entry, looked up): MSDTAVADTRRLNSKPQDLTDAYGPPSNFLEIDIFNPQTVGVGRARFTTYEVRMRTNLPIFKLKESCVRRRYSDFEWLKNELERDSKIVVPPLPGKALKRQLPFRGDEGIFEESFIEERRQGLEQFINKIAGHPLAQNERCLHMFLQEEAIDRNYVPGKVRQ
Chain of UniProt Q07157 (Q07157 whole entry, looked up): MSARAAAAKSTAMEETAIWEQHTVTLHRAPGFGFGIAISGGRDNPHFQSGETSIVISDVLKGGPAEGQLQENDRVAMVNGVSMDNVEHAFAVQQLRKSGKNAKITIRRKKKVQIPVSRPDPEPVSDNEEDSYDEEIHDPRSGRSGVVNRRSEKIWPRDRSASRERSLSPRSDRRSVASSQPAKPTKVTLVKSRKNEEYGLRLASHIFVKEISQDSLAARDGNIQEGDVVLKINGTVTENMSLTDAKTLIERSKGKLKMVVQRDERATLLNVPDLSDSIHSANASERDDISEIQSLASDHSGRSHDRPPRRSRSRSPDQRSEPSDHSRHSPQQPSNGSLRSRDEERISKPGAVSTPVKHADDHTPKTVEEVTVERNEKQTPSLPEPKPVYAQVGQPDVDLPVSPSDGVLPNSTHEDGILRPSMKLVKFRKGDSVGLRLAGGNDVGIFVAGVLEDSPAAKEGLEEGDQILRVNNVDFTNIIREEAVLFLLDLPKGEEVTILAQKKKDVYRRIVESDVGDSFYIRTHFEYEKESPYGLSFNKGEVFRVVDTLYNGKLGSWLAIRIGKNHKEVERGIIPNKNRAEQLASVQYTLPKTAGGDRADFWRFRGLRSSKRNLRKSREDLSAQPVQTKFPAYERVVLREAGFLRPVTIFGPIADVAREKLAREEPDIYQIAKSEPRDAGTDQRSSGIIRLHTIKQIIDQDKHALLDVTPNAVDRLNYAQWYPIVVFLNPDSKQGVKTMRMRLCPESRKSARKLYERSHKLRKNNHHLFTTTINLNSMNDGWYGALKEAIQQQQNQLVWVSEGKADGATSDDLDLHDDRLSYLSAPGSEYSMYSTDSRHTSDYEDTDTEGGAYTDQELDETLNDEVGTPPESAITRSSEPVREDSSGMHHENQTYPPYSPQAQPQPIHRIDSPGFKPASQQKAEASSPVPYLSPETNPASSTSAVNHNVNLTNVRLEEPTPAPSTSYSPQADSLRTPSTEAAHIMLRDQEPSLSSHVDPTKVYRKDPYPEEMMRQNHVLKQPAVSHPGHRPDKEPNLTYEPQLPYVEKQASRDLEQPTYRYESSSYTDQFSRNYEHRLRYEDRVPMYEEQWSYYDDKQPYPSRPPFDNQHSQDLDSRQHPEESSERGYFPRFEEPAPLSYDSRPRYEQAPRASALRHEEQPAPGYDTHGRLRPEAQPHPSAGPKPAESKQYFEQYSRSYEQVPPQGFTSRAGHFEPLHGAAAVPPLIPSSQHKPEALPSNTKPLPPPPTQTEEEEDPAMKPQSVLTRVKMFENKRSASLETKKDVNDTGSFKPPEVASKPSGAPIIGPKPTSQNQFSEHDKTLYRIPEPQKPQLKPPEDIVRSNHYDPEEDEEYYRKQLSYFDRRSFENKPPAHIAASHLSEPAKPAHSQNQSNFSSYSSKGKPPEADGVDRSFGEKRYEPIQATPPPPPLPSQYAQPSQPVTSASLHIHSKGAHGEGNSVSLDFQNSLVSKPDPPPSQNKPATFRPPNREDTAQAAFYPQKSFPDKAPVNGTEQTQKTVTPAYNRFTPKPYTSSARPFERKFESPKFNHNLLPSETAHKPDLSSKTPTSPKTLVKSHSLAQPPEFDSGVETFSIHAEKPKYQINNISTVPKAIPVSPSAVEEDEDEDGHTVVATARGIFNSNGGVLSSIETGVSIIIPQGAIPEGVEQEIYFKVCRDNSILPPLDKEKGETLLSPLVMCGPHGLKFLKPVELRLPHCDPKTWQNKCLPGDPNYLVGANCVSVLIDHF

Compound in the first experiment: C1=CC(=C(C=C1Cl)C2=NC3=NC=CN=C3C(=N2)NC4=CC=NC=C4)F
In words: log2 fold change, soluble protein after heating vs DMSO (PISA); higher = thermal stabilisation; K562 cells, 10 uM, 30 min; active = over 0.2 and 3.5 SD of the protein, either way, in both replicates (recomputed). In short, it runs like this:
(§1)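 Aliquots of K562 cells (2×10^6 cells/mL) treated with 10 μM compound for 30 min were heated for 3 min over 48°C-58°C. After pooling and extraction in PBS with 0.5% NP-40 at 4°C, soluble protein from a 21,000xg, 90 min spin was quantified by TMTpro 16plex LC-MS/MS with channel sums equalised. Thermal stability is expressed against control samples, from duplicates, as a log2 fold change.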
Take TIMM13 (UniProt Q9Y5L4): the log2 fold change is 0.315 (inactive).
On the same count and under the same terms, as for SLC25A38 (UniProt Q96DW6), the figure is -0.023 (inactive); as for SMARCA5 (UniProt O60264), -0.058 (inactive).
Still for that read-out and setting: next, TEX30 (UniProt Q5JUR7): -0.011 (inactive); SMG1 (UniProt Q96Q15): 0.066 (inactive); SNRPD3 (UniProt P62318): -0.04 (inactive).
The same measure, in the same setting: as for SUPT5H (UniProt O00267), the figure is 0.065 (inactive).
For SPAST (UniProt Q9UBP0), the log2 fold change was 0.032 (inactive).
Consider TBCD (UniProt Q9BTW9), for which the log2 fold change is 0.059 (inactive).
On the same count and under the same terms, next, SMAP (UniProt O00193): 0.119 (inactive); SPR (UniProt P35270): -0.01 (inactive).
Same read-out and setting: next, TAOK3 (UniProt Q9H2K8): 0.009 (inactive); SP3 (UniProt Q02447): 0 (inactive).
Turning to STOM (UniProt P27105), the log2 fold change is -0.011 (inactive).
On the same count and under the same terms, as for TJP1 (UniProt Q07157), the figure is 0.022 (inactive); as for SLC30A10 (UniProt Q6XR72), -0.06 (inactive); as for SPCS2 (UniProt Q15005), 0.077 (inactive).
On the same count and under the same terms, next, TM9SF4 (UniProt Q92544): -0.006 (inactive); STAT5B (UniProt P51692): 0.035 (inactive); SRSF10 (UniProt O75494): -0.701 (active).
Still for that read-out and setting: as for SNX12 isoform 1 (UniProt Q9UMY4), the figure is 0.052 (inactive).
For the target TBC1D15 isoform 3 (UniProt Q8TC07), the log2 fold change is 0.024 (inactive).
The same measure, in the same setting: as for SYMPK (UniProt Q92797), the figure is 0.005 (inactive).
For TBC1D23 (UniProt Q9NUY8), the log2 fold change is 0.047 (inactive).
The same measure, in the same setting: next, SMAP2 (UniProt Q8WU79): -0.005 (inactive).
For SNX5 (UniProt Q9Y5X3), the log2 fold change is 0.042 (inactive).
The same measure, in the same setting: as for SNX9 (UniProt Q9Y5X1), the figure is -0.004 (inactive); as for SRPRB (UniProt Q9Y5M8), 0.122 (inactive); as for TANGO6 (UniProt Q9C0B7), -0.003 (inactive).
Same read-out and setting: as for TGFBRAP1 (UniProt Q8WUH2), the figure is -0.046 (inactive).
On to TANK (UniProt Q92844), for which the log2 fold change is 0.101 (inactive).
The same measure, in the same setting: as for TBRG4 (UniProt Q969Z0), the figure is 0.046 (inactive); as for TERF2IP (UniProt Q9NYB0), -0.016 (inactive); as for STK25 (UniProt O00506), 0.062 (inactive).
Same read-out and setting: as for SLC27A4 (UniProt Q6P1M0), the figure is -0.023 (inactive); as for SMC5 (UniProt Q8IY18), -0.091 (inactive).
Still for that read-out and setting: next, SLC30A7 (UniProt Q8NEW0): 0.062 (inactive).

Compound in a further experiment: C1=CC(=CC=C1C2=NC3=C(N2)C=C(C=C3)C(=O)N)OC4=CC=C(C=C4)Cl
The experiment is described as above. In short, it runs like this: as §1
As for TIMM13 (UniProt Q9Y5L4), the log2 fold change is 0 (inactive).
Take SLC25A38 (UniProt Q96DW6): the log2 fold change was -0.036 (inactive).
Same read-out and setting: as for SMARCA5 (UniProt O60264), the figure is 0.005 (inactive); as for TEX30 (UniProt Q5JUR7), -0.013 (inactive).
The same measure, in the same setting: as for SMG1 (UniProt Q96Q15), the figure is -0.012 (inactive); as for SNRPD3 (UniProt P62318), -0.038 (inactive); as for SUPT5H (UniProt O00267), 0.011 (inactive).
On the same count and under the same terms, next, SPAST (UniProt Q9UBP0): -0.046 (inactive).
Regarding TBCD (UniProt Q9BTW9), the log2 fold change is 0.022 (inactive).
The same measure, in the same setting: as for SMAP (UniProt O00193), the figure is 0.017 (inactive); as for SPR (UniProt P35270), 0.005 (inactive); as for TAOK3 (UniProt Q9H2K8), 0.037 (inactive).
The same measure, in the same setting: as for SP3 (UniProt Q02447), the figure is 0.059 (inactive); as for STOM (UniProt P27105), 0.1 (inactive); as for TJP1 (UniProt Q07157), -0.015 (inactive).
SLC30A10 (UniProt Q6XR72): the log2 fold change is 0.001 (inactive).
Same read-out and setting: as for SPCS2 (UniProt Q15005), the figure is -0.043 (inactive); as for TM9SF4 (UniProt Q92544), 0.052 (inactive); as for STAT5B (UniProt P51692), 0.071 (inactive).
Same read-out and setting: as for SRSF10 (UniProt O75494), the figure is 0.035 (inactive); as for SNX12 isoform 1 (UniProt Q9UMY4), -0.019 (inactive).
The same measure, in the same setting: as for TBC1D15 isoform 3 (UniProt Q8TC07), the figure is -0.029 (inactive).
On to SYMPK (UniProt Q92797), for which the log2 fold change was -0.114 (inactive).
Same read-out and setting: as for TBC1D23 (UniProt Q9NUY8), the figure is 0.067 (inactive).
On the same count and under the same terms, next, SMAP2 (UniProt Q8WU79): -0.032 (inactive).
Same read-out and setting: as for SNX5 (UniProt Q9Y5X3), the figure is 0.022 (inactive); as for SNX9 (UniProt Q9Y5X1), -0.024 (inactive).
On to SRPRB (UniProt Q9Y5M8), for which the log2 fold change was -0.018 (inactive).
Turning to TANGO6 (UniProt Q9C0B7), the log2 fold change was -0.026 (inactive).
As to TGFBRAP1 (UniProt Q8WUH2), the log2 fold change was -0.119 (inactive).
Same read-out and setting: next, TANK (UniProt Q92844): -0.048 (inactive).
The same measure, in the same setting: next, TBRG4 (UniProt Q969Z0): -0.154 (inactive).
Same read-out and setting: as for TERF2IP (UniProt Q9NYB0), the figure is -0.003 (inactive).
Regarding STK25 (UniProt O00506), the log2 fold change is -0.009 (inactive).
The same measure, in the same setting: next, SLC27A4 (UniProt Q6P1M0): 0.032 (inactive); SMC5 (UniProt Q8IY18): 0.04 (inactive); SLC30A7 (UniProt Q8NEW0): 0.006 (inactive).

The record behind these values is the supplement of paper PMC10849652.
